# A selection: hits, their analogues and other compounds. The true share with any hit is near 4.5%.
# Rpn11 block = blocks the human proteasome subunit Rpn11. human 26S proteasome, Ub4-pepOG fluorescence polarization; 20S core pre-blocked with epoxomicin. inhibition, % at 20 µM. AID 588493. hit rate 0.59% among 360,000;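 active = inhibition at 20 µM, scaled to each plate's controls, above about 33%, limit read from the data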
# TPT1 inh = C. albicans TPT1 enzyme inhibition; hit rate 0.81% among 300,000; inhibition, % at 5 µM; recombinant caTPT1, FP RNA substrate dephosphorylation; AID 1962;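 active = inhibition above the mean of all tested compounds plus 3 SD, set per screening campaign, cut at about 24% in these data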;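 note: plate controls were DMSO alone for no effect and ferristatin control at 100 nM for full effect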
# EBNA-1 inh = blocks EBNA-1 binding to DNA; EBNA-1 DNA binding, fluorescence polarization; inhibition, % at 14.8 µM; hit rate 0.34% among 300,000; AID 1950; in the data active = inhibition above about 28%
# dFosB act-1 = enhances mouse delta FosB homodimer DNA binding | P13346 | purified delta FosB, TAMRA-CDK5 oligo fluorescence polarization; percent of positive-control signal above neutral wells | activation, % at 25 µM | hit rate 0.99% among 340,000;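 active = mean activation above about 17%, with every replicate also reaching it, limit read from the data, passing the limit was not always enough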
# Target sequence (P13346 whole entry, looked up): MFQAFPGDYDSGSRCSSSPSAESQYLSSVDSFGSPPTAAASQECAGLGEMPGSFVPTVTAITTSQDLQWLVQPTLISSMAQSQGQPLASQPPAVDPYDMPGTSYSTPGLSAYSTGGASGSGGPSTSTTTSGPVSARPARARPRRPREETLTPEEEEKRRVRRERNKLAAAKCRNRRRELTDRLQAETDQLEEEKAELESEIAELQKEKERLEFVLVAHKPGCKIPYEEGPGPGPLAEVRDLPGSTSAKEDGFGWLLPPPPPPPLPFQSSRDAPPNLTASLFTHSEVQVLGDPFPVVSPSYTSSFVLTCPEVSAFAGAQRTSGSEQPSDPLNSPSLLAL
# GRIN3A LBD mod = NR3A (human) ligand-binding domain modulation | NR3A LBD differential scanning fluorimetry, Tm shift; 0% = protein alone, 100% = glycine-bound protein | Tm shift relative to glycine control, % at 25 µM | hit rate 2.5% among 340,000;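 active = melting temperature shift of at least 10% of the positive control shift, at one fixed dose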
# ZTA counter = counter-screen for EBNA-1 inhibitors: inhibitors of Epstein-Barr virus ZTA; ZTA-DNA binding, fluorescence polarization; AID 2234; P03206; inhibition, % at 11 µM; hit rate 0.15% among 320,000; in the data active = inhibition above about 33%
# Target sequence (P03206 whole entry, looked up): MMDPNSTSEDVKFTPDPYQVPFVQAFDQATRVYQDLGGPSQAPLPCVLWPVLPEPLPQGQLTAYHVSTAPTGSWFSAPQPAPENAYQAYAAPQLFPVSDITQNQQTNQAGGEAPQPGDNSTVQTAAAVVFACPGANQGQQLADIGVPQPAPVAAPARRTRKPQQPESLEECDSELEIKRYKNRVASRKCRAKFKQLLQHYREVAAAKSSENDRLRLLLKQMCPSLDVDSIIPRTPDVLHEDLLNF
# Zta DNA confirm = confirmation of Epstein-Barr virus ZTA DNA binding inhibitors. shares compounds with ZTA counter. Zta-ZRE DNA binding, fluorescence polarization. inhibition, % at 11.1 µM. hit rate 30% among 320. AID 2361;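 active = mean inhibition across triplicate runs above the hit threshold derived for the original primary screen, cut at about 33% in these data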;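 note: 0% = Zta with DMSO and 100% = wells lacking Zta protein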
# EBNA-1 counter = EBNA-1 DNA binding inhibition, counter-screen for ZTA; shares compounds with ZTA counter; fluorescence polarization; inhibition, % at 14.8 µM; 320 tested, under 10 active; AID 2362; call rule not given here
# dFosB act-2 = enhances mouse delta FosB homodimer binding to DNA; AID 588690; shares compounds with dFosB act-1; purified delta FosB, TAMRA-CDK5 oligo fluorescence polarization; normalised: neutral wells 0, positive control 100; 2,400 tested, under 10 active; activation, % at 24.9 µM;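 active = highest replicate activation at or above 34% and every replicate reaching that threshold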;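 note: higher polarization means more probe DNA bound by delta FosB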
# Rpn11 confirm = confirmation of human proteasome Rpn11 inhibitors; hit rate 29% among 1,900; purified human 26S proteasome, Ub4-pepOG fluorescence polarization; proteasome pretreated with epoxomicin; shares compounds with Rpn11 block; inhibition, % at 20 µM; AID 602318
# MMP-2 inh = counter-screen for RPN11 inhibitors: inhibition of human MMP-2; recombinant MMP-2, FRET peptide cleavage fluorescence; hit rate 4% among 1,900; inhibition, % at 20 µM; shares compounds with Rpn11 block;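 note: human MMP-2 activated beforehand with APMA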
# Thrombin inh = thrombin (bovine) inhibition counter-screen | shares compounds with Rpn11 block | inhibition, % at 20 µM | hit rate 13% among 1,900 | bovine thrombin cleavage of Ub4-pepOG, fluorescence polarization;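 active = mean inhibition at least 40% at 20 µM, or signal 3 deviations below plate average, so some actives read negative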;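 note: plate controls were thrombin with DMSO for no effect and buffer wells lacking thrombin for full effect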
# Numbers without * were called inactive; i = inactive; x = no result given; + = active, no number. Cut-off read from the data, not from the text of the source, unless noted: active = inhibition above about 40%; inactive = the rest.
SMILES,Rpn11 block,TPT1 inh,EBNA-1 inh,dFosB act-1,GRIN3A LBD mod,ZTA counter,Rpn11 confirm,MMP-2 inh,Thrombin inh,others
Cc1cc(/C=C2\C(=O)NC(=O)N(c3ccccc3F)C2=O)c(C)n1-c1cc(C(=O)O)cc(C(=O)O)c1,-1.1,3.2,-1.9,-5.9,3.2,33.0*,x,x,x,Zta DNA confirm=60.4*;EBNA-1 counter=3.5
O=C(NCc1ccccc1)c1cccn(Cc2ccccc2)c1=O,-6.1,0.4,5.3,-10.8,-1.3,-7.2,x,x,x,
CCc1ccccc1N1C(=O)CC(=O)NC1=O,28.4*,5.9,10.6,-1.8,-0.3,5.6,-8.0,-37.0,3.7,
CNC(=O)Oc1ccc2c(c1)C(=O)c1ccccc1CO2,100.3*,-1.8,4.6,-4.1,-7.2,-13.3,-13.9,-47.0,-5.2,
O=C(N/N=C/c1c(O)n(C2CCCCC2)c(=S)[nH]c1=O)c1ccccc1O,49.4*,6.5,-0.9,8.0,21.8*,12.5,52.9*,-22.3,13.1,
NCCNc1ccc([N+](=O)[O-])c2cccnc12,-0.1,1.2,-6.1,16.5*,-0.1,-2.3,x,x,x,dFosB act-2=8.5
COc1ccc(N2C(=O)/C(=C/c3ccc(OC)c(OC)c3)C(=O)NC2=S)cc1,52.6*,x,x,-1.5,0.2,x,2.0,8.4,6.6,
CC(C)CCNC(=O)c1cc(C(=O)c2cc(Br)ccc2O)cn(CCC(C)C)c1=O,45.4*,3.6,-0.3,0.5,8.9,1.5,-10.0,-17.3,-9.2,
O=c1[nH]c(=O)n(-c2ccc(F)cc2)c(O)c1C=Nc1ccccc1N1CCCC1,61.1*,1.0,-7.9,6.2,1.7,8.8,15.5,28.9,-51.6,
COc1ccc(CCn2c(O)c(C=Nc3ccc(NC(C)=O)cc3)c(=O)[nH]c2=O)cc1OC,46.1*,7.2,9.5,23.1*,1.5,60.0*,16.2,i,0.7,Zta DNA confirm=47.5*;EBNA-1 counter=38.2*
CCCCC(=O)N/N=C/c1c(O)n(-c2cccc3ccccc23)c(=O)[nH]c1=O,7.7,0.5,-16.2,-6.7,-0.6,-25.2,x,x,x,
COc1ccc(-c2ccc3n2Cc2cnnn2-c2ccccc2-3)cc1,0.7,x,x,-9.5,-1.9,x,x,x,x,
CC/C(=N\N1CCCCCC1)c1c(O)n(-c2ccccc2C)c(=O)[nH]c1=O,4.6,-0.1,7.9,-1.1,-1.7,16.2,x,x,x,
O=c1c2ccccc2nc(-c2ccco2)n1-c1nccs1,49.9*,0.0,4.1,8.2,1.3,10.8,-11.7,-27.9,-6.2,
CC(C)c1ccc(-n2c(O)c(/C=N/NC(=O)c3ccccc3O)c(=O)[nH]c2=S)cc1,48.4*,9.2,-1.1,-0.5,-1.0,1.2,53.1*,36.2,0.3,
CC(C)c1ccc(N2C(=O)CC(=O)NC2=O)cc1,36.6*,19.9,-3.9,0.1,-0.7,6.2,15.1,3.0,3.6,
O=c1[nH]c(=S)n(Cc2ccc(F)cc2)c(O)c1C=NCc1ccc2c(c1)OCO2,31.5*,-0.1,5.7,40.4*,-1.2,-3.3,-13.3,-9.5,-17.9,
Cc1cccc(N=Cc2c(O)n(-c3ccccc3C)c(=O)[nH]c2=O)c1,2.3,2.6,6.0,-3.8,-6.3,12.9,x,x,x,
Cc1ccccc1C1=NCC(=O)N(CC(=O)N2CCCCC2)c2sc(C)c(C)c21,2.3,0.5,10.0,-2.9,-2.0,7.4,x,x,x,
O=C(Cn1ncc2ccccc21)N1CCC2(CC1)OCCO2,-6.9,-2.5,3.5,-4.0,-0.1,8.8,x,x,x,
Cc1[nH]c2ccccc2c1C(=O)C(=O)N1CC2CC(C1)c1cccc(=O)n1C2 (stereo unspecified),3.0,-0.4,-8.6,-8.2,-0.6,-6.4,x,x,x,
COc1ccc(/C=C/C(=O)c2c(O)n(CCC3=CCCCC3)c(=O)[nH]c2=O)cc1OC,44.4*,8.8,-0.1,-2.7,-0.5,2.6,+,-61.8,+,
COc1ccc(N2C(=O)/C(=C/c3ccc(C)o3)C(=O)NC2=S)c(OC)c1,51.0*,19.3,-0.1,-4.0,0.1,9.3,9.4,33.3,40.3*,
CC(Cc1ccccc1Sc1ccccc1O)N(C)C (stereo unspecified),-0.6,-0.8,4.0,-9.6,-0.4,1.2,x,x,x,
O=c1c2ccccc2nc(/C=C/c2ccc(O)cc2)n1-c1ccccc1O,38.7*,6.2,3.7,-8.8,-7.1,1.1,12.7,-16.8,7.4,
SMILES,Rpn11 block,TPT1 inh,EBNA-1 inh,dFosB act-1,GRIN3A LBD mod,ZTA counter,Rpn11 confirm,MMP-2 inh,Thrombin inh,others
CC(C)c1ccc(-n2c(O)c(/C=N/NC(=O)c3ccncc3)c(=O)[nH]c2=O)cc1,0.7,8.3,2.7,-5.4,-0.8,15.6,x,x,x,
OC1CCCCC1N1CCC(c2ccccc2)CC1 (stereo unspecified),-2.1,0.5,-1.1,1.7,0.6,-0.9,x,x,x,
CN1C(=O)NC(=O)/C(=C/c2ccc([N+](=O)[O-])o2)C1=O,x,3.6,-0.9,x,-0.4,16.5,x,x,x,
C[C@]12C=CC(=O)C=C1C=C[C@@H]1C2CC[C@]2(C)C(=O)CCC12 (stereo partly specified),9.6,-1.1,-3.6,-3.3,-2.2,-9.3,x,x,x,
CCC(=NCc1cccnc1)c1c(O)n(-c2ccc(Cl)cc2)c(=O)[nH]c1=O,-5.2,-5.1,-5.7,-7.8,0.0,-4.5,x,x,x,
CCCN1CCC[C@H](c2cccc(O)c2)C1,-5.6,-0.1,-11.3,4.2,-0.6,-4.9,x,x,x,
Cc1ccc(N2C(=O)NC(=O)/C(=C/c3ccoc3)C2=O)cc1,150.3*,x,x,-17.9,-1.1,x,144.3*,32.0,23.4,
C=CCn1c(O)c(C=Nc2ccc(N(CC)CC)cc2)c(=O)[nH]c1=O,13.6,23.1,6.7,1.1,-1.4,45.1*,x,x,x,Zta DNA confirm=1.0;EBNA-1 counter=-7.1
COC(=O)CSC1=NP(=S)(SCC(=O)OC)N2CCCC2=C1C#N (stereo unspecified),-0.2,-1.4,14.1,-5.0,-4.3,8.4,x,x,x,
CCOP(=S)(OCC)SCSP(=S)(OCC)OCC,-0.2,x,x,2.4,0.2,x,x,x,x,
O=c1[nH]c(=S)n(Cc2ccc(F)cc2)c(O)c1/C=N/N1CCCCCC1,57.2*,8.3,4.0,4.2,-21.2,9.4,22.9,25.3,13.5,
O=c1[nH]c(CN2CC=C(c3ccccc3)CC2)nc2cc(C(F)(F)F)ccc12,47.0*,19.5,6.8,-7.6,0.6,8.9,9.0,1.5,-8.0,

# Compound activity from PubChem.
